# Assay outcomes from PubChem.
# Rows were chosen to be rich in hits. Some 5.4% of all compounds tested hit in one or more screens of this group.
# HPGD inh = HPGD (human) dehydrogenase inhibition; P15428; purified HPGD, NADH fluorescence kinetic, PGE2 substrate; Potency, µM, for the others: at the highest dose activity change, negative = inhibition, hits mostly inhibitors; actives 4.3% (n = 150,000); active = well fitted inhibition curve with a large enough effect, not every such curve was filed as active; inconclusive = small, poorly fitted or top-dose-only effect, or another doubt; inactive = no such curve, though single readings can be large or run the other way; note: potency is the fitted concentration of half-maximal effect
#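 20 nM HPGD preincubated 15 min at room temperature with compound in 50 mM Tris-HCl pH 8, 0.01% Tween 20. Started with 1 mM NAD+ and 30 uM prostaglandin E2; NADH fluorescence (360/450 nm) read 5 times over 30-s intervals, last minus first.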
# ALOX15B inhib = inhibitors of human 15-lipoxygenase 2 (ALOX15B). O15296. purified 15hLO-2, xylenol orange hydroperoxide absorbance. Potency, µM (top dose mostly 57.1 µM), inactives show top-dose activity change, negative = inhibition, usual class: inhibitors. actives 0.56% (n = 110,000). AID 881; note: potency is the fitted concentration of half-maximal effect; nearly all actives have a fitted effect of over 60% in size
# Target sequence (O15296 whole entry, looked up): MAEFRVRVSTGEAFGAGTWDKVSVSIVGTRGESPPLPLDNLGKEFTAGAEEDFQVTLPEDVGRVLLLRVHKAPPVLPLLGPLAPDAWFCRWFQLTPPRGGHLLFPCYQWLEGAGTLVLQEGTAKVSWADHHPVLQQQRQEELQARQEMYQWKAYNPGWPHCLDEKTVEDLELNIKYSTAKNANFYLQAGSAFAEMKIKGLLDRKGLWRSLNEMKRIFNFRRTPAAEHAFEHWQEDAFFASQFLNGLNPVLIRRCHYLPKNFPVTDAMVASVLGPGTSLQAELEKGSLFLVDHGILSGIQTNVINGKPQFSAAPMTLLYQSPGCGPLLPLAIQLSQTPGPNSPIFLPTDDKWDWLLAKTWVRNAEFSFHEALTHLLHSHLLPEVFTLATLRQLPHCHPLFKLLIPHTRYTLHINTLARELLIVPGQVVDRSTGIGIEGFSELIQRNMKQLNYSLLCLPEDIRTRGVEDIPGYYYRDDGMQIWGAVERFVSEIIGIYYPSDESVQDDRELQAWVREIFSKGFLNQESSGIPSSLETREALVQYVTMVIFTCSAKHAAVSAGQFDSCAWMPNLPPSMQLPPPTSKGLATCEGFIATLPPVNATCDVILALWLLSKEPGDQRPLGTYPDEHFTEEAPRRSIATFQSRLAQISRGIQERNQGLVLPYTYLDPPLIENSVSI
#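 Enzyme 50 nM, AA 45 uM, 25 mM Hepes pH 7.5 + 0.01% Triton X-100; cpd preinc 15 min RT, rxn 90 min RT; stop/detect with 200 uM XO + 300 uM Fe(II) in 50 mM H2SO4, 30 min; A573/A405.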
# PNC assembly inh = inhibitors of perinucleolar compartment assembly; PC3M PTB-GFP, PNC prevalence imaging, 16 h; hits give low values; activity change (PNC), negative = inhibition, % at 10 µM; actives 3.1% (n = 140,000); AID 2417;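 active = readout at or below -70, meaning at least 70% loss of cells showing the perinucleolar compartment, a nuclear body marking cancer cells; inconclusive = readout between -30 and a set limit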;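 note: plate controls were DMSO wells for no effect and camptothecin positive control wells for full effect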
#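 Compounds are pinned in duplicate onto adhered PC3M cells stably expressing GFP-tagged PTB and incubated 16 h at 37 C. Cells are then fixed, nuclei stained with Hoechst, and PNC-positive cells counted.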
# IMPase inh = IMPase inhibition in cells | P97697 | CHO-M1 cells, IP1 accumulation, HTRF TR-FRET ratio | 120,000 tested, under 10 active | inhibition (IP1 accumulation), % at 46.1 µM; active = well fitted curve in the direction sought with a large enough effect in the signal ratio, not every such curve was filed as active; inconclusive = small, poorly fitted or top-dose-only effect, or a change in a side signal; inactive = no such curve, though single readings can be large or run the other way; the % refers to the signal ratio;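 note: cells stimulated with carbachol in lithium chloride buffer; plate controls were DMSO basal wells for no effect and reference inhibitor wells for full effect; higher means more IMPase inhibition seen as more IP1 and lower FRET ratio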
#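 Carbachol-driven Gq signalling in CHO-M1 cells (2000/well) generates IP1. Compounds that block IMPase raise IP1 and so reduce the FRET signal from Eu-anti-IP1 and d2-IP1 after a 10 min room-temperature lysis.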
# IMPase Li inh = membrane-permeable IMPase blocker, potentiated with lithium; CHO-M1 cells, IP1 TR-FRET (IP-One), carbachol + lithium; Potency, µM (highest dose often 59.4 µM), for inactives: top-dose activity, negative = IMPase inhibition, usual class: inhibitors; actives 0.35% (n = 210,000); AID 1457;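 note: IP1 builds up when IMPase is blocked and the TR-FRET signal falls; potency is the fitted concentration of half-maximal effect; plate controls were basal vehicle for no effect and high inhibitor control for full effect; nearly all actives have a fitted effect of over 50% in size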
#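 Test compounds were applied to CHO-M1 cells previously cultured for 16–30 h at 2000 per well. A small lithium amount accompanied them; after 30 min at 37C, IP1 was quantified by TR-FRET.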
# 12-hLO inh = inhibitors of human 12-lipoxygenase (ALOX12). P18054. purified 12-hLO, xylenol orange hydroperoxide absorbance. AID 1452. actives 0.12% (n = 150,000). Potency, µM (highest dose often 57.1 µM), without a hit: at the top dose activity change, negative = inhibition, actives largely listed as inhibitors; note: potency is the fitted concentration of half-maximal effect; nearly all actives have a fitted effect of over 55% in size
#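 Hydroperoxide formation by human 12-lipoxygenase from 40 uM arachidonic acid was followed colorimetrically via ferric-xylenol orange complex, using the 573/405 nm absorbance ratio. Enzyme concentration was 150 nM, with 30 min reaction at room temperature.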
# * = called active by the depositor; ? = inconclusive; / = no result given; [ ] = dose if it differs, or a comment. Unless noted, calls come from the whole dose curve; as a rule, active = well fitted curve in the direction sought with a large enough effect; inconclusive = small, poorly fitted or top-dose-only effect, or another doubt; inactive = no such curve, though single readings can be large; an effect the other way counts as inactive or inconclusive. Unless noted, % is set by controls: 0 for no effect and ±100 for the full control effect.
SMILES,HPGD inh,ALOX15B inhib,PNC assembly inh,IMPase inh,IMPase Li inh,12-hLO inh
COc1ccc(OC)c(C2CC(=O)N3CN(c4ccccc4)CSC3=C2C#N)c1 (stereo not given),7.1µM*,10µM*,34,7,10%[38.3 µM],?
CCS(=O)(=O)NCCc1cc2c(OC)ccc(OC)c2[nH]c1=O,-22%,/,-100*,2,4%,-2%
Cc1ccc(Cn2c(=N)c(C#N)cc3c(=O)n4cccc(C)c4nc32)cc1,/,/,/,/,9%,/
O=C(N/N=C/c1ccc2c(c1)OCO2)C1COc2ccccc2O1 (stereo not given),-18%,5%,?,10,-14%[38.3 µM],-5%
CCOc1ccc(C2/C(=C(\O)c3ccc(OC)c(OC)c3)C(=O)C(=O)N2c2cc(C)on2)cc1OC (stereo not given),-13%,-7%,9,-10,-15%[38.3 µM],10%
CCOC(=O)c1c(NC(=O)c2cc(-c3ccc(O)cc3)on2)sc(C(C)=O)c1C,18µM*,/,24,/,5%,-2%
Cc1ccc(S(=O)(=O)N2CCN(C(=O)N(C)C)CC2)cc1C,5%,-1%,18,4,22%[38.3 µM],0%
N=C(N)S[C@H]1c2ccccc2-c2cc([N+](=O)[O-])ccc21,-13%,-8%[11.4 µM],/,/,-3%,-1%[11.4 µM]
CN(C)c1ccc(C(=O)Nc2cc(C(F)(F)F)ccc2-n2cncn2)cc1,-23%,20%,-92*,-4,-5%[38.3 µM],-3%
CC(C)(C)NCC(O)COc1cccc2c1C[C@H](O)[C@H](O)C2 (stereo not given in full),-3%,/,-115*,/,-1%,1%
CC(c1ccccc1)n1cc(C(=O)NCC2CCCO2)nn1 (stereo not given),-12%,/,-100*,-1,2%,6%
Cc1sc(NC(=O)C2CCCC2)c(C#N)c1C,10µM*,/,?,/,1%,-21%
COc1cccc(CS(=O)(=O)c2nnnn2-c2ccc(F)cc2Br)c1,-10%,/,/,/,12%,/
CNS(=O)(=O)c1ccc(OC)c(-c2nnc3c4ccccc4c(C)nn23)c1,16µM*,-2%,?,-10,-4%[38.3 µM],-1%
COc1ccc(NS(=O)(=O)c2ccc3nc(COc4ccc(Cl)c(C)c4)[nH]c3c2)cc1,/,/,-106*,-2,/,-13%
CCOC(=O)c1[nH]c(C)c(C(=O)NCc2ccccn2)c1C,-7%,/,-100*,-3,1%,2%
O=c1cc(CSc2nnc(-c3ccco3)o2)c2ccccc2[nH]1,20µM*,-8%,25,?,23%[38.3 µM],1%
O=C(O)c1cccc(N2CCCC2=O)c1,20µM*,-5%,25,-5,5%[38.3 µM],-2%
COc1ccc(-c2nc3c(c4c2C[C@H](c2ccccc2)OC4)CN(S(=O)(=O)c2ccc(NC(C)=O)cc2)CC3)c(C)c1,0%,/,/,/,-1%,-2%[11.4 µM]
CN(C)c1ccc(-c2cncnc2Nc2ccccc2)cc1,/,10%,/,/,9%,/
CCC(=O)NC(=S)Nc1ccc(NC(=O)c2ccco2)cc1,/,/,/,/,7%,/
Nc1cc(=O)[nH]c(SCC(=O)N2CCCCC2)n1,/,/,/,/,-2%,/
COc1cccc(/C=N/Nc2nn3cnnc3c3ccccc23)c1,?,0%,-80*,0,29%[38.3 µM],-1%
Cc1ccc(-c2nnc(Nc3ccc(Br)cc3)c3ccccc23)cc1S(=O)(=O)NCC1CCCO1 (stereo not given),/,/,/,-5,/,/
CCN(CC)C(=O)CC(c1ccccc1)c1ccco1 (stereo not given),16µM*,-2%,-1,-1,7%[38.3 µM],-6%
